Pf Dd2 inh: inhibitors of Plasmodium falciparum Dd2 growth; Potency, µM (highest dose often 28.9 µM), inactives show at the top dose activity, negative = inhibition, usual class: inhibitors; P. falciparum Dd2 growth, SYBR Green, 72 h; actives 4.3% (n = 120,000); active means well fitted inhibition curve with a large enough effect;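 further: plate controls were DMSO vehicle for no effect and reference drug for full effect; nearly all actives have a fitted effect of over 65% in size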
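Readout: SYBR Green fluorescence, 485 nm excitation, 535 nm emission, after ~16 h lysis at 37C. Before that, Dd2-infected red cells (2.5% hematocrit) grew 72 h with compound, 29 uM top final concentration.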
The depositor's hits bear a star; i = inactive; [ ] = remark or other dose. Many of the other results were omitted from the sample, so hits are more common in it than they were. Potency means the concentration at half of the fitted maximal effect.

SMILES	Pf Dd2 inh
COc1ccc(CCNC(=O)C(=O)Nc2ccc(C)c(C)c2)cc1	20.2%
O=C1NCc2ccccc2CC12CCN(Cc1cc(F)ccc1F)CC2	0.5%
O=C(Cc1ccc(Cl)cc1)Nc1cccc(-c2nnc3n2CCCC3)c1	i
CCOC(=O)c1cnc2c(ccc3ccccc32)c1Nc1ccccc1OCC	30.4%
CC1=C[C@@H](CN)[C@H](C(C)C)C[C@H]1Cc1nc2ccc(C)cc2[nH]1	10µM*
O=C(Cn1ncc2c3ccccc3n(Cc3ccccc3F)c2c1=O)NC1CCCCCC1	-24.1%
COCCN1CCCC2(CCN(c3nc4c(c(=O)[nH]c(=O)n4C)n3C)C2)C1=O (stereo not drawn)	-3.6%
CN(C)C1CCN(c2nccc(C3(c4ccccc4Cl)CCNCC3)n2)C1 (stereo not drawn)	-24.7%
CC(C)C1=NOC2(CCCN(Cc3ccc(C(F)(F)F)cc3)C2)C1 (stereo not drawn)	7.2%
CC1=C[C@@H](CNC(=O)C2CC2)[C@H](C(C)C)C[C@H]1Cc1nc2ccccc2n1C	i
O=C(N[C@@H]1CN(Cc2ccc(F)cc2Cl)C[C@H]1CO)C1CCC1	8.91µM*
O=C(c1ccc2c(c1)ncn2CCO)N1CCCn2nc(CO)cc2C1	-12.7%
CCCCCN1C(C(=O)c2ccccc2)=C(OC(=O)CC)c2ccccc2S1(=O)=O	3.16µM*
Cc1ccc(NC(=O)CN2C(=O)CC(c3ccc(F)cc3)=Nc3ccccc32)cc1F	-28.4%
N[C@@H](Cc1cnc[nH]1)C(=O)NCc1cccnc1Oc1ccc(F)cc1F	-21.5%
CC(c1cccs1)N(C)C(=O)c1ccc(C(F)(F)F)cc1 (stereo not drawn)	-19.8%[44.1 µM]
CCN1CCN(Cc2c(O)ccc3cc(-c4ccc(OC)cc4)c(=O)oc23)CC1	5.62µM*
Cc1nc(-c2ccccc2)n(Cc2cc(=O)n3ccccc3n2)c(=O)c1CCO	-15.1%
O=C(CCn1cc(Cl)cn1)N1CCOC(c2ccc(Cl)cc2)C1 (stereo not drawn)	-11.4%
CN(C)c1ccc(NC(=O)CN2C(=O)c3ccccc3Sc3ccc(C(=O)N4CCCC4)cc32)cc1	10µM*
COc1ccccc1-n1c(=O)[nH]c2cccnc21	-16.5%[44.1 µM]
COC[C@@H]1CN(C(=O)c2ccccc2)C[C@H]1c1nc(C2CC2)no1	-13.5%
Cc1noc(C)c1[S+](=O)([O-])N1CCC2CC(=O)NCCC2C1 (stereo not drawn)	8.4%
CC(C)CCNC(=O)Cn1cc(S(=O)(=O)Cc2ccc(F)cc2)c2ccccc21	51.2%
c1nc(N2CCOCC2)c2c3c(sc2n1)CN(CC1CCCCC1)CC3	2.82µM*
SMILES	Pf Dd2 inh
O=[S+]([O-])(Nc1cccnc1)c1ccc2c(c1)OCCN(Cc1ccsc1)C2	-22.4%[44.1 µM]
CN1CCC(NC(=O)Cc2c[nH]c3ncc(-c4ccccc4)cc23)CC1	31.7%[44.1 µM]
COc1cc(C2c3c(-c4ccccc4O)n[nH]c3C(=O)N2CCO)ccc1OCC(C)C (stereo not drawn)	10µM*
CN1C(=O)C(CC(=O)NCCCN2CCc3ccccc3C2)=C2CCCCC21 (stereo not drawn)	-22.4%
COc1ccc2c(c1)CCc1c(C(=O)Nc3cnn(Cc4ccc(Cl)cc4Cl)c3)noc1-2	7.94µM*
COCCN1C(=O)c2ccccc2C(C(=O)Nc2ccc(F)cc2)C12CCCCC2 (stereo not drawn)	-19.2%
O=C1CC(c2c(F)cccc2Cl)c2c(ccc3ccccc23)N1 (stereo not drawn)	i
Cc1nc2scc(CC(=O)NC3CC3)n2c(=O)c1-c1cc(C)n(-c2ccccc2F)n1	i
O=S(=O)(c1cc(F)cc(F)c1)N1CCCC1c1nncn1Cc1ccncc1 (stereo not drawn)	0.8%
Cc1nnc(N2CCC(C(=O)NCc3cccc(Cl)c3)CC2)c2nn(-c3ccccc3)c(C)c12	-1.4%
CC1=C[C@@H](CNC(=O)c2ccccn2)[C@H](C(C)C)C[C@H]1CC(=O)N1CCN(C)CC1	11.2µM*
COc1cccc(-c2ccc(CN3C4CCC3CN(C(=O)Nc3ccccc3F)C4)cc2)c1	i
COCCn1ncc(N2CCC(C(=O)NCCCN3CCc4ccccc4C3)C2)cc1=O (stereo not drawn)	i
COCCN1C(=O)c2ccccc2C(C(=O)NC2CCCC2)C12CCCCC2 (stereo not drawn)	11.8%
NC(=O)CO[C@@H]1CO[C@H]2[C@@H]1OC[C@@H]2NC(=O)c1ccc(C(F)(F)F)cc1	10.5%[44.1 µM]
O=C(c1ccoc1)N1CCC2(CC1)CC(N(Cc1ccc(F)cc1)C1CC1)CCO2 (stereo not drawn)	12.6µM*
COc1ccccc1N1CCN([C@@H]2[C@H](O)[C@H](CO)O[C@@H]2CN)CC1	30.8%
COc1cccc(CCC(=O)N2CCCC(CO)(CC3CC3)C2)c1 (stereo not drawn)	-5.1%
Cn1nc2n(c1=O)CCNCC2	4.2%
CN1Cc2cccn2CC1CNC(=O)Cc1cccc(F)c1 (stereo not drawn)	-25.0%
Cc1ccc(C(=O)N2CCC3(CC2)CCN(Cc2cccs2)c2ccccc2O3)cc1	-17.0%
COC1CCOC2(CCN(C(=O)Nc3ccccc3F)CC2)C1 (stereo not drawn)	8.9%
O=C(N1CCCC1)N1CCn2c(nnc2C2CCCN2)C1 (stereo not drawn)	13.9%

High-throughput results: PubChem BioAssay, National Center for Advancing Translational Sciences (NCATS)
